# Data as given in PubChem BioAssay (NCATS).
# Records with an inconclusive call do not appear. Entries that show only a call come without a potency. Calls of active or inactive are those of the source. Calls come from the whole dose curve; as a rule, active = well fitted inhibition curve with a large enough effect; inconclusive = small, poorly fitted or top-dose-only effect; inactive = no such curve, though single readings can be large or run the other way.
# Molecular target: Retinal dehydrogenase 2 (Homo sapiens) (UniProt O94788)
# Experiment: qHTS for Inhibitors of the Aldehyde Dehydrogenase Family (ALDH1A2) Confirmation screens (AID 2061314); note: nearly all actives have a fitted effect of over 65% in size
# Conditions: ALDH1A2 enzyme inhibition qHTS confirmation; series mostly up to 45.9 µM
# Potency is the fitted concentration of half-maximal effect.
row,Compound,Potency
1,CC(=O)N1CCN(c2ccc(NCc3ccco3)cc2)CC1,14.2 µM (active)
2,N#Cc1ccc(-c2ccc(CNc3ccc(N4CCOCC4)cc3)cn2)cc1,inactive
3,CN(C)c1ccc(-c2csc(N3CCC(C(N)=O)CC3)n2)cc1,14.2 µM (active)
4,COc1ccc(Cl)cc1C(=O)NCc1nnc2cc(-c3nc(C)no3)ccn12,inactive
5,O=C(CCC1CCCN(S(=O)(=O)c2ccccc2F)C1)NCCCN1CCOCC1 (stereo unspecified),inactive
6,COc1ccc2c(c1)c(C(=O)CN(C)C)c(C)n2C,inactive
7,COc1cccc(-c2cccc(C(=O)N3CCN(C(=O)c4ccc(C)cc4)CC3)c2)c1,inactive
8,Cc1cc(C)cc(-c2ccc(C=O)cc2)c1,inactive
9,COc1ccc(-n2c(C)c(C(C)=O)c3cc(OC(=O)c4ccc(C)cc4)ccc32)cc1,inactive
10,CC(=O)N1CCN(c2ccc(NCc3ccc(Br)o3)cc2)CC1,12.7 µM (active)
11,CC(=O)c1c(C)n(-c2cccc(Cl)c2)c2ccc(OC(=O)c3ccccc3)cc12,inactive
12,CC(=O)c1c(C)n(-c2ccc(Cl)cc2)c2ccc(OC(=O)COc3ccccc3)cc12,inactive
13,O=C(Nc1ncc(Cc2ccc(C(F)(F)F)cc2)s1)c1ccc(-c2ccccc2[N+](=O)[O-])o1,25.2 µM (active)
14,CCN(CC)CC(=O)c1c(C)n(C)c2ccc(OC)cc12,inactive
15,Cc1cccc(C(=O)NCc2nnc3cc(-c4nc(C)no4)ccn23)c1,inactive
16,Cc1ccc(-c2ccccc2C=O)c(C)c1,inactive
17,Oc1cc2c(cc1CN1CCN(c3ncccn3)CC1)OCO2,2.01 µM (active)
18,Cc1cc(C)cc(-c2ccccc2C=O)c1,inactive
19,COc1ccc(-n2c(C)c(C(C)=O)c3cc(OC(=O)COc4ccccc4)ccc32)cc1,inactive
20,Cc1cccc(-c2ccccc2C=O)c1,inactive
21,O=C(NCC(=O)N1CCN(Cc2ccccc2)CC1)c1cccc(-c2ccsc2)c1,inactive
22,Cc1ccc(C(=O)NCC(c2ccc3c(c2)OCO3)N2CCN(c3ccc(F)cc3)CC2)cc1 (stereo unspecified),inactive
23,COc1ccc(-c2nc3ccccc3c(=O)n2Cc2ccccc2)cc1CNc1ccc(NC(C)=O)cc1,11.3 µM (active)
24,CC(=O)c1c(C)n(-c2cccc(C)c2)c2ccc(OC(=O)COc3ccccc3)cc12,inactive
25,CCOC(=O)c1c(C)n(-c2ccccc2)c2ccc(OC(=O)c3ccccc3)cc12,inactive
26,CCOC(=O)c1c(C)n(-c2ccc(OC)cc2)c2ccc(OC(=O)COc3ccccc3)cc12,inactive
